High-throughput results deposited in PubChem BioAssay by Broad Institute.
Wnt act: activates Wnt/beta-catenin signaling in a reporter cell assay; activator, plate reader; AID 743398; activation, % at 9.35 µM; 300,000 tested, 1.2% active; in the data active = activation above about 30%, passing the limit was not always enough; inconclusive = no clear call, values can overlap the other calls;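 also: 0% = neutral control wells and 100% = positive control wells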
Dyrk1A ADPGlo: inhibitors of rat Dyrk1A kinase; Q63470; ADP-Glo luminescence, NFATc1 peptide; inhibition, % at 12.5 µM; 310,000 tested, 0.43% active; AID 504441;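 also: plate controls were vehicle with enzyme for no effect and no enzyme for full effect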
NSD2 inh: blocks human histone methyltransferase NSD2; O96028; NSD2 peptide methylation, AlphaScreen, 120 min; AID 743445; 310,000 tested, 0.54% active; inhibition, % at 12.5 µM
GSIS activator: primary screen for activators of insulin secretion dependent on glucose, INS-1E cells, GLuc reporter luminescence | INS-1E GLuc reporter insulin secretion, 2-3 h | activation, % at 16.6 µM | 370,000 tested, 0.61% active;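 active = lowest replicate activation of at least 40%, so every replicate reaches that level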;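 also: 0% = median of neutral control wells and 100% = median of IBMX positive control wells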
miR-122 sensor: inhibitors of miR-122 in Huh7 cells. Huh7 miR-122 Renilla luciferase sensor, 48 h; neutral wells = 0, positive control = 100. activation (reporter increase), % at 12.5 µM. 340,000 tested, 0.3% active. AID 602342;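 active = mean replicate activation score at least 90 and every replicate individually at or above 90; inconclusive = only one of the two criteria met; inactive = neither criterion met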;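 also: higher luciferase means less miR-122 activity so hits act as miR-122 inhibitors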
MITF TRPM1 HTS: MITF TRPM1 promoter activation in melanoma cells. SK-MEL-5 TRPM1-promoter luciferase, 24 h; % of positive control, neutral wells = 0. activation, % at 12.5 µM. 300,000 tested, 0.75% active. AID 588334;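 active = mean activation of at least 80% with every replicate also reaching 80%; inconclusive = mean reaches 80% but some replicate falls short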;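 also: 0% = neutral control wells and 100% = parthenolide positive control wells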
* = called active by the depositor; ? = inconclusive; nt = no result shown; [ ] = another dose, or the depositor's remark. An excerpt weighted towards active compounds, which were near 2.4% of everything screened. Rule as the data show it, unless noted: active = inhibition above about 50%; inactive = the rest.

SMILES	Wnt act	Dyrk1A ADPGlo	NSD2 inh	GSIS activator	miR-122 sensor	MITF TRPM1 HTS
N#C/C(=C/c1ccc(O)c(O)c1)C(=O)NCc1ccc(Cl)cc1	-1	34	78*	-3	-7	-5
O=C(O)CCn1nnc2ccccc21	47*	-1	nt	6	2	1
Cc1cc(CCNC=O)c(C)c2c1oc1ccccc12	24	1	-3	57*	nt	45
COc1ccc(NS(=O)(=O)c2cc(C)ccc2OC)cc1OC	-1	6	-4	nt	95*	-9
CCS(=O)(=O)Nc1ccc2c(c1)C(=O)N(C)[C@H]1CC[C@@H](CC(=O)N3CCOCC3)O[C@@H]1CO2	nt	nt	nt	3	-4[16.7 µM]	nt
COc1ccc(/C=C2\SC(=O)N(CCNC(=O)C3CC4C=CC3C4)C2=O)cc1 (stereo not drawn)	-1	nt	-3	-1	nt	136*
O=c1[nH]c(=O)n(C(c2ccccc2)c2ccccc2)cc1Br	-1	0	-4	-4	0	-10
C/C(Cc1ccccc1)=N\NC(=O)CNC(=O)c1cccc(Cl)c1	33*	11	-1	nt	nt	-3
COc1ccc(CCN2C(=O)C(Oc3ccccc3C)C2c2ccc3c(c2)OCO3)cc1 (stereo not drawn)	-5	-5	0	-8	14	-4
COc1ccc(NC(=O)Nc2ccc3c(c2)CC(=O)N([C@H](C)CO)C[C@H](C)[C@@H](CN(C)C(=O)NC(C)C)O3)cc1	nt	nt	nt	3	1[16.7 µM]	nt
CCS(=O)(=O)N(C)C[C@@H]1OCc2ccccc2-c2c(n(C)c3ccccc23)C(=O)N([C@@H](C)CO)C[C@@H]1C	nt	nt	nt	1	nt	nt
Cc1cccc(CN2C(=O)CSc3ccc(C(=O)NC4CC4)cc32)c1	-2	0	-2	191*	-5	-23
C[C@@H]1CN([C@@H](C)CO)C(=O)c2cccc(NC(=O)Nc3ccccc3)c2O[C@H]1CN(C)Cc1ccc(C(=O)Nc2ccccc2N)cc1	nt	nt	nt	13	21[16.7 µM]	nt
CCCOc1ccc(S(=O)(=O)NCCN2CCOCC2)c2ccccc12	nt	2	-1	nt	199*	-9
Cc1ccc(S(=O)(=O)N(C)C[C@H]2Oc3c(NS(=O)(=O)c4cn(C)cn4)cccc3C(=O)N([C@H](C)CO)C[C@@H]2C)cc1	nt	nt	nt	-3	2[16.7 µM]	nt
C(#CC1CCCC1)c1ccc2c(c1)COc1c3ccccc3nn1-2	42*	-8	nt	-6	-2	119*
O=c1[nH]c(COc2ccc(Br)cc2Cl)nc2ccccc12	44*	-2	3	-4	-10	?
C[C@@H]1CN([C@H](C)CO)S(=O)(=O)c2ccc(C3=CCCC3)cc2O[C@H]1CN(C)Cc1ccccn1	nt	nt	nt	16	3[16.7 µM]	nt
COc1ccc(S(=O)(=O)Nc2cccc3c2O[C@@H](CN(C)Cc2ccccc2)[C@@H](C)CN([C@H](C)CO)C3=O)cc1	nt	nt	nt	8	3[16.7 µM]	nt
O=C(Nc1ccccc1)c1cn(CCBr)cn1	50*	1	18	-18	-6	nt
Cc1ccc(NC(=O)COc2ccc(Br)cc2CO)cc1	nt	-1	-6	nt	284*	65
N/C(=N\OC(=O)COc1ccccc1)c1ccccn1	48*	-71	-3	-12	-7	49
O=C(COc1ccccc1Cl)Nc1ccc2c(c1)OCO2	2	13	-1	-10	nt	121*
O=C(C[C@H]1C[C@@H]2c3cc(NC(=O)Nc4ccccc4F)ccc3O[C@@H]2[C@H](CO)O1)NCc1ccc(Oc2ccccc2)cc1	nt	nt	nt	-5	-5[16.7 µM]	nt
O=C(Nc1nc2ccccc2[nH]1)c1ccccc1O	42*	5	5	16	nt	?
SMILES	Wnt act	Dyrk1A ADPGlo	NSD2 inh	GSIS activator	miR-122 sensor	MITF TRPM1 HTS
CCOCCCNC(=O)C(c1ccc(Cl)cc1)N1CCN(c2ccccc2)CC1 (stereo not drawn)	-2	3	nt	nt	-1	nt
COc1ccc(NC(=O)CC2C(=O)N(C)C(=S)N2Cc2ccc3c(c2)OCO3)cc1 (stereo not drawn)	35*	-6	-1	-9	3	3
Cc1ccc(S(=O)(=O)NCc2csc(-c3cccs3)n2)cc1	1	-2	-1	48*	nt	4
CC(=O)Oc1ccc2occ(C(=O)c3cccs3)c2c1	80*	10	-2	2	-9	56
Cc1cc(C)nc(Nc2ccccc2Br)n1	nt	-2	-1	nt	-12	nt
C[C@@H]1CN([C@H](C)CO)C(=O)Cc2cc(N(C)C)ccc2O[C@H]1CN(C)Cc1ccc(C(=O)Nc2ccccc2N)cc1	nt	nt	nt	22	85[16.7 µM]	nt
Cc1nn(-c2ccccc2)c(C)c1C(=O)OCC(=O)Nc1ccccc1	21	2	-3	2	9	86*
O=C(Nc1ccc(NC(=O)C2CC2)nc1)c1ccccn1	0	5	0	nt	-4	-3
O=C(O)c1cc(N/N=C/c2ccc(-c3ccccc3)cc2)ccc1Cl	48*	nt	12	-4	6	8
